Screening results from PubChem.
The list is not random: actives were taken first. Their share in the collection is about 3.4%.
IMPase Li cell: cell-permeable IMPase inhibitors with lithium potentiation; CHO-M1 cells, IP1 TR-FRET (IP-One), carbachol + lithium; Potency, µM (titrated, usually from 59.4 µM), inactives show top-dose activity, negative = IMPase inhibition, actives largely listed as inhibitors; 0.35% of 210,000 active; AID 1457;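 further: IP1 builds up when IMPase is blocked and the TR-FRET signal falls; potency means the concentration at half of the fitted maximal effect; plate controls were basal vehicle for no effect and high inhibitor control for full effect; nearly all actives have a fitted effect of over 50% in size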
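IP1 accumulation measured by competitive TR-FRET in lysed CHO-M1 cells after 30 min compound exposure at 37C, with a small lithium addition to potentiate weak responses. Hill-equation AC50 from ratio and donor-channel data.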
HttQ103 aggreg: inhibitors of mutant huntingtin aggregate formation in PC12 cells; Potency, µM (series often up to 46.1 µM), for the others: at the highest dose activity change, negative = inhibition, hits mostly inhibitors; PC12 HttQ103-GFP aggregates, Acumen cytometry, 40 h; 1.1% of 220,000 active; further: potency means the concentration at half of the fitted maximal effect; on the % scale 0 is the no-effect control and ±100 the full control effect; nearly all actives have a fitted effect of over 60% in size
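PC12 cells with ecdysone-inducible HTT exon1 Q103-GFP, induced by 100 nM tebufenozide, given compounds in a concentration series. GFP aggregates (1–25 um, 6 SD above background) counted in lysates by laser-scanning cytometry, 488 nm excitation.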
NPSR antag: blocks cAMP signaling of the human neuropeptide S receptor. 1% of 220,000 active. Potency, µM (series often up to 38.3 µM), for inactives: top-dose activity change, negative = inhibition, hits mostly inhibitors. AID 1461. CHO-NPSR cells, cAMP TR-FRET, antagonist mode; further: potency means the concentration at half of the fitted maximal effect; on the % scale 0 is the no-effect control and ±100 the full control effect; nearly all actives have a fitted effect of over 50% in size
Target sequence (Q6W5P4 whole entry, looked up): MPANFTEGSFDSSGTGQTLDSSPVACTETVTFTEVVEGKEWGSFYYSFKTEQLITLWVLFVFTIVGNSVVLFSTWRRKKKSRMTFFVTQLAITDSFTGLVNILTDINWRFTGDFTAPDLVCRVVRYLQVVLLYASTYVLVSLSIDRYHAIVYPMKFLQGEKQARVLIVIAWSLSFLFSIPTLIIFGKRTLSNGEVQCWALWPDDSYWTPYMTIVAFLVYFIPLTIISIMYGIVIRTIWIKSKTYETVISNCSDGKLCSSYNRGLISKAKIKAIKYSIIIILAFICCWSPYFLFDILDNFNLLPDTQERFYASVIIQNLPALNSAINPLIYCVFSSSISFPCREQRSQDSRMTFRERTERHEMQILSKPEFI
HTT cytoprotect: cytoprotection in Huntington HTT-Q103 PC12 cell model | PC12 HTT-Q103 induced, cytoprotection, ATP luminescence, 40 h | Potency, µM (titrated, usually from 56.4 µM), for the others: cytoprotection (ATP increase), usual class: activators | 0.14% of 230,000 active | AID 1471; further: potency means the concentration at half of the fitted maximal effect; % of control where 0% means no effect; nearly all actives have a fitted effect of over 45% in size
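Compounds added alongside 100 nM tebufenozide, which induces toxic Q103 huntingtin exon 1-GFP in stable PC12 cells; surviving cells quantified by luminescent ATP measurement. Medium: phenol red-free DMEM, 5% equine and 5% calf serum.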
IMPase cell inh: cell-permeable inhibitors of inositol monophosphatase (IMPase) | CHO-M1 cells, IP1 accumulation, HTRF TR-FRET ratio | AID 901 | P97697 | inhibition (IP1 accumulation), % at 46.1 µM | 120,000 tested, under 10 active; active means well fitted curve in the direction sought with a large enough effect in the signal ratio, not every such curve was filed as active; inconclusive means small, poorly fitted or top-dose-only effect, or a change in a side signal; inactive means no such curve, though single readings can be large or run the other way; the % refers to the signal ratio;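 further: cells stimulated with carbachol in lithium chloride buffer; plate controls were DMSO basal wells for no effect and reference inhibitor wells for full effect; higher means more IMPase inhibition seen as more IP1 and lower FRET ratio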
Target sequence (P97697 whole entry, looked up): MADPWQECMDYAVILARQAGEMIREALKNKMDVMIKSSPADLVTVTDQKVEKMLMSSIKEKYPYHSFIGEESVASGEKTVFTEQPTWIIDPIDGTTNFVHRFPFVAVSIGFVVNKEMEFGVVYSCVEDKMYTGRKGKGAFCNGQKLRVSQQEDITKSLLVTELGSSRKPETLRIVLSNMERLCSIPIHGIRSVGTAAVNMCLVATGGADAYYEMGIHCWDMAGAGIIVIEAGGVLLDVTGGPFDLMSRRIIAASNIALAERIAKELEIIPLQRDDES
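CHO-M1, 2000 cells/well, cultured 16–30 h; cpd up to 46 uM; carbachol (50 uM solution, stimulation buffer w/ 50 mM LiCl, pH 7.4), 30 min 37C; IP-One TR-FRET, 10 min RT; Ex 320/Em 665, 620; Hill-fit AC50.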
PNC assembly inh: blocks assembly of the perinucleolar compartment; PC3M PTB-GFP, PNC prevalence imaging, 16 h; hits give low values; activity change (PNC), negative = inhibition, % at 10 µM; AID 2417; 3.1% of 140,000 active;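 active means readout at or below -70, meaning at least 70% loss of cells showing the perinucleolar compartment, a nuclear body marking cancer cells; inconclusive means readout between -30 and a set limit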;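 further: plate controls were DMSO wells for no effect and camptothecin positive control wells for full effect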
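Compounds are pinned in duplicate onto adhered PC3M cells stably expressing GFP-tagged PTB and incubated 16 h at 37 C. Cells are then fixed, nuclei stained with Hoechst, and PNC-positive cells counted.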
Starred values were filed as active, the others as inactive; ? = inconclusive; . = no result given; ! = not active in a repeat; [ ] = another dose, or the depositor's remark. Unless noted, the call rests on the fitted dose curve; in most records, active means well fitted curve in the direction sought with a large enough effect; inconclusive means small, poorly fitted or top-dose-only effect, or another doubt; inactive means no such curve, though single readings can be large; an effect the other way counts as inactive or inconclusive.

SMILES	IMPase Li cell	HttQ103 aggreg	NPSR antag	HTT cytoprotect	IMPase cell inh	PNC assembly inh
CCN(CC)C(=O)N1c2ccccc2C=Cc2ccccc21	6%[38.3 µM]	-4%[9.22 µM]	?	6%	7	-105*
Cc1nc(Nc2c(Cl)cccc2Cl)sc1C(=O)Nc1ccccc1	5%	11µM*	-17%	-15%[10 µM]	8	34
CC1(C)CC(=O)C(C=Nc2cccc(/N=C/C3=C(O)CC(C)(C)CC3=O)n2)=C(O)C1	1%[38.3 µM]	0%	?	4%	1	24
CC(C)c1ccccc1NC(=O)COC(=O)Cc1ccsc1	-9%	12%	-4%[46.1 µM]	4%[10 µM]	-1	?
O=C(N/N=C/c1ccc(O)cc1)c1ccc(NC(=O)c2ccccc2Br)cc1	-1%[38.3 µM]	17%	?	-43%	?	-17
O=C(Nc1cc(Cl)ccc1O)c1snnc1-c1ccccc1	-3%[38.3 µM]	16µM*	?	-67%	7	-7
COc1cccc(/C=C2\SC(=O)N(CCC(=O)NNC(=O)c3cccc(Cl)c3)C2=O)c1	9%	10%	10%	12%[10 µM]	2	-86*
CCC(Cc1c(I)cc(I)c(O)c1I)C(=O)O (stereo not drawn)	.	1%	.	?	.	.
COCCn1c(=O)c(-c2cccs2)nc2cnc(N3CCOCC3)nc21	11µM*	.	.	-29%	.	.
Cc1cc(-c2nc3ncccc3o2)ccc1NC(=O)COc1cc(C)c(Cl)c(C)c1	.	.	.	.	1	.
CCc1c(C)nc2ncnn2c1NCCc1ccc(OC)c(OC)c1	1%	10µM*	-12%[46.1 µM]	18%[10 µM]	13	5
Cc1nn(-c2cccc(Cl)c2)c(Cl)c1/C=N/NC(=O)c1cccnc1	9%	0%	-22%	-22%[10 µM]	.	-86*
CCc1nnc(NC(=O)c2ccc(S(=O)(=O)N3CCc4ccccc4C3)cc2)s1	-5%	14%	-7%	3%[10 µM]	0	-85*
Cc1nn2cc(-c3ncc(C(F)(F)F)cc3Cl)cnc2c1Br	?	-29%	-35%	-8%[10 µM]	.	.
CCS(=O)(=O)NCCc1cc2c(OC)ccc(OC)c2[nH]c1=O	4%	21%	-2%[46.1 µM]	19%[10 µM]	2	-100*
COc1ccc(N(CC(=O)Nc2ccc(C)cn2)S(=O)(=O)c2c(C)noc2C)cc1	-5%[38.3 µM]	-9%	-21%[46.1 µM]	-7%	-12	-80*
C#CC(=O)N(c1cc(OC)ccc1OC)C(C(=O)NC1CCCC1)c1cccs1 (stereo not drawn)	18%[38.3 µM]	?	10µM*	-96%	14	105
c1ccc(-c2n[nH]c3c2oc2ccccc23)cc1	24%	.	.	-33%	.	.
COc1cc([N+](=O)[O-])cc(/C=N/NC(=O)c2ccc(C)nc2)c1O	9%	?	-12%	5%[10 µM]	.	49
O=C(O)CSc1nc2c(c(C(F)(F)F)n1)CCc1ccccc1-2	4%	-3%	-16%	3%[10 µM]	.	.
O=C(c1csnn1)N1CCC2(CC1)CCN(c1ccncc1)CC2	29%	.	.	-30%	.	.
Nc1nc(N)nc(COc2ccccc2)n1	6%	23%	3%	.	.	.
Fc1ccc(NC(=S)NNc2ncc(C(F)(F)F)cc2Cl)c(F)c1	12%	7.9µM*	-13%	-96%	.	.
COc1cc(/C=N/NC(=O)c2cc(-c3cccn3C)n[nH]2)cc(OC)c1OC	4%[38.3 µM]	?	-7%[46.1 µM]	?	0	23
Cc1ccc(NN2C(=O)C=CC2=O)cc1	-1%	-6%	5%	-17%[10 µM]	-8	-112*
SMILES	IMPase Li cell	HttQ103 aggreg	NPSR antag	HTT cytoprotect	IMPase cell inh	PNC assembly inh
Cc1nc2ccccc2c(=O)n1/N=C/c1ccc(O)cc1O	0%	9%[9.22 µM]	-3%	-120%	.	.
O=C(CSc1ccc(F)cc1)Nc1ccc(C2SCCS2)cc1	.	2%[9.22 µM]	-1%[7.67 µM]	25%[10 µM]	.	.
CCCCCn1c(=O)[nH]c2cc(C(=O)NCc3ccc4c(c3)OCO4)ccc2c1=O	-27%[38.3 µM]	?	-14%[46.1 µM]	-37%	-19	33
Cc1nn(-c2ccccc2)c(Cl)c1CN(C(=O)CCl)c1cccc2ccccc12	12%	13µM*	?	26%[1.9 µM]	12	-17
CC1=NNC(=O)/C1=C\c1cn(-c2ccccc2)nc1-c1ccccc1	35%	-34%[9.22 µM]	13µM*	-54%[1.9 µM]	.	.
COc1ccc(-c2nnc(SCC(=O)Nc3sc4c(c3C#N)CCCC4)n2-c2ccccc2)cc1	14%	4%	-3%[46.1 µM]	4%[10 µM]	-13	-86*
Cc1cc(NC(=O)CSc2nc3c(sc4ccccc43)c(=O)n2CCc2ccccc2)n[nH]1	?	-7%[9.22 µM]	-9%[46.1 µM]	-38%	-15	?
CCOC(=O)c1ccc(N(CC(=O)NC2CCCC2)C(=O)CNC(=O)c2ccco2)cc1	19%[38.3 µM]	7%	-12%[46.1 µM]	12%[1.9 µM]	-3	-85*
O=C(O)c1[nH]c(=O)[nH]c(=O)c1CN1CCCCC1	1%	.	.	-2%[10 µM]	.	.
CC(C)(C)NCC(O)COc1nsnc1N1CCOCC1 (stereo not drawn)	3%	.	7%[46.1 µM]	.	.	.
CCCCNC(=S)N/N=C1\C(=O)c2cccc3cccc1c23	32%[38.3 µM]	5%	-24%[46.1 µM]	-2%[10 µM]	-12	21
O=C(COC(=O)c1c2c(nc3ccccc13)CCN(Cc1ccccc1)C2)Nc1c(F)cccc1F	13%	4%	-19%	-5%[10 µM]	.	5
O=C(CNS(=O)(=O)c1cccc2nsnc12)NC1CCCCC1	10%[38.3 µM]	-13%	-2%[46.1 µM]	13%	8	-111*
CC1=C(C(=O)N(C)C)C(c2cccc(Cl)c2)NC(=O)N1 (stereo not drawn)	17%[38.3 µM]	4µM*	0%[46.1 µM]	-4%[10 µM]	-8	35
N#CNC(=Nc1cccc(F)c1)SCc1ccccc1	7%	-33%	15%	1%[10 µM]	.	-103*
Cc1cccc2nc(-c3cccc(NC(=O)c4ccc(Cl)cc4)c3)cn12	14%	-10%	-2%	.	.	37
Cc1nc2ccccc2cc1OCc1ccc(Cl)cc1	6%	7.9µM*	-1%[46.1 µM]	.	2	-23
COc1cc(C2C(C(=O)c3ccc(C)o3)=C(O)C(=O)N2c2cc(C)on2)cc(OC)c1OC (stereo not drawn)	-6%[38.3 µM]	7%	-24%[46.1 µM]	-6%	4	-4
COc1ccc(N2CC(O)=C(c3nc4ccccc4s3)C2=N)cc1	14µM*	6%	-13%[46.1 µM]	-6%	9	24
O=C(NCCSc1c[nH]c2ccccc12)c1ccc(Br)o1	8%	-6%	-13%	29%[10 µM]	4	-119*
COCC(=O)N1CCC2(CC1)CN(c1ccccn1)C2	-6%	.	.	-36%	.	.
O=c1cc(N2CCc3ccccc32)[nH]c(=O)n1-c1ccccc1Cl	-4%	19%	-2%	-22%	.	.
